# Test results as given in PMC7862700, “An all-to-all approach to the identification of sequence-specific readers for epigenetic DNA modifications on cytosine”.
# How the values were obtained:
# Test in all cases: DAPPL (digital affinity profiling via proximity ligation, sequencing); 10 mM Tris-HCl pH 7.5, 50 mM NaCl, 1 mM DTT, 4% glycerol, room temperature, 30 min; GST-TFs on glutathione beads, 16-mer random dsDNA library, 0.1% formaldehyde crosslink after washing; high values mean tight binding
# Conditions in all cases: protein: recombinant; tags: N-terminal GST; dsDNA, one strand shown
# FLI1 = biological target: T1, FLI1 (Homo sapiens, UniProt Q01543 1-452)
# T1 sequence: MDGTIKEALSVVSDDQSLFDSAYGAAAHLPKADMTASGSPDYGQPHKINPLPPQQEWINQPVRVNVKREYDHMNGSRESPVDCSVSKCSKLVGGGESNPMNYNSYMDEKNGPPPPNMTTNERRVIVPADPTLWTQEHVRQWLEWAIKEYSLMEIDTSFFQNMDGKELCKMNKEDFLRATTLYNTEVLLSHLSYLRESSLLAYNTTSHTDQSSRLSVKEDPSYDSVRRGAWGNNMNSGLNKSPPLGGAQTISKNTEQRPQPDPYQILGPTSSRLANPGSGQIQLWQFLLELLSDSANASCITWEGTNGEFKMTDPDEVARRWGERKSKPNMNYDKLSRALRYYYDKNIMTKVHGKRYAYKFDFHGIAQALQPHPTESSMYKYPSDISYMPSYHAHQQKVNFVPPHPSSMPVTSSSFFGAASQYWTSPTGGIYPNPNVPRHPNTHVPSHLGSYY
# Outline: (§1)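 Binding signal is given per hexamer as its read frequency for a factor divided by its frequency in the tag-only sample. GST-fused human transcription factors were expressed in yeast, captured on glutathione beads, barcoded with DNA and pooled with that sample, then incubated with 200 nmole of a 16-mer random double-stranded DNA library in Tris/NaCl/DTT/glycerol buffer for 30 min at room temperature. The pools were then washed, crosslinked, proximity-ligated, amplified by PCR and sequenced on an Illumina NextSeq500.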
# ELK1 = biological target: T2, ELK1 (Homo sapiens, UniProt P19419 1-428)
# T2 sequence: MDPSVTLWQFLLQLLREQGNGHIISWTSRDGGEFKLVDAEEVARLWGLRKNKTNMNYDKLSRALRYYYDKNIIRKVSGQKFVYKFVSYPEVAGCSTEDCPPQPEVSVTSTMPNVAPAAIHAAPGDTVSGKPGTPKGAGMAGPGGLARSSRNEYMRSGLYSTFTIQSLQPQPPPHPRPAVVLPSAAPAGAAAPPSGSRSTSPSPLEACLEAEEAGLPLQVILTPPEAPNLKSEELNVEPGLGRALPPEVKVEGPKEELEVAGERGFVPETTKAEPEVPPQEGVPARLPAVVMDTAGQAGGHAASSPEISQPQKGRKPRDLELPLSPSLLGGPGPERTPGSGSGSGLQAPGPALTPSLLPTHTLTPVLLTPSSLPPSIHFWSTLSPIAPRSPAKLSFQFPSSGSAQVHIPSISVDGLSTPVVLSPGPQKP
# Outline: as §1
# GABPA = biological target: T3, GABPA (Homo sapiens, UniProt Q06546 1-454)
# T3 sequence: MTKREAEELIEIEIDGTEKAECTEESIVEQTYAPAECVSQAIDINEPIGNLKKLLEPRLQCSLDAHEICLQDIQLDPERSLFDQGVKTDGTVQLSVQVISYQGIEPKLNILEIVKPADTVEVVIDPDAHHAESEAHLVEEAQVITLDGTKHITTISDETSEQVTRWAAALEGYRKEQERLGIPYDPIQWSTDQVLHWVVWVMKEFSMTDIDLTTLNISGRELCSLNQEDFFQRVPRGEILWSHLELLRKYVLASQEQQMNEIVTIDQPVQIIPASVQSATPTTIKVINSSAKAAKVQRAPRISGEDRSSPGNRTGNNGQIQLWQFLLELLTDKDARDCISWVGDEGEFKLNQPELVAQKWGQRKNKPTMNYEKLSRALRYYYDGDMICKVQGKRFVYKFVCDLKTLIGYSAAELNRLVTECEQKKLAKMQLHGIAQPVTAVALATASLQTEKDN
# Outline: as §1
# ERG = biological target: T4, ERG (Homo sapiens, UniProt P11308 1-479)
# T4 sequence: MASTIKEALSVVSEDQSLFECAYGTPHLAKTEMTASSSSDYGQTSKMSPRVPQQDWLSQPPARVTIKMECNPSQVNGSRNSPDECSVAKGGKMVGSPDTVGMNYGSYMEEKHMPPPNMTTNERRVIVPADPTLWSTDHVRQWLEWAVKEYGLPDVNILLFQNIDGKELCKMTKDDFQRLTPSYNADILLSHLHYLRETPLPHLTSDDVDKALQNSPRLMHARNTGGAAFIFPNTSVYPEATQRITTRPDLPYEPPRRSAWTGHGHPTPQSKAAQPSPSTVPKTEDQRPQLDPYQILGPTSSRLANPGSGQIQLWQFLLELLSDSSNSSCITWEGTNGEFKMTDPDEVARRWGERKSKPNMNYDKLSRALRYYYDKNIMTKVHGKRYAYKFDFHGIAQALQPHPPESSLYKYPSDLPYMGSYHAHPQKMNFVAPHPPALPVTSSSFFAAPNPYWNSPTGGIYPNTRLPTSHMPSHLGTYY
# Outline: as §1
# ELF1 = ELF1 (Homo sapiens, UniProt P32519 1-619)
# Outline: as §1
# EHF = biological target: T5, EHF (Homo sapiens, UniProt Q9NZC4 1-300)
# T5 sequence: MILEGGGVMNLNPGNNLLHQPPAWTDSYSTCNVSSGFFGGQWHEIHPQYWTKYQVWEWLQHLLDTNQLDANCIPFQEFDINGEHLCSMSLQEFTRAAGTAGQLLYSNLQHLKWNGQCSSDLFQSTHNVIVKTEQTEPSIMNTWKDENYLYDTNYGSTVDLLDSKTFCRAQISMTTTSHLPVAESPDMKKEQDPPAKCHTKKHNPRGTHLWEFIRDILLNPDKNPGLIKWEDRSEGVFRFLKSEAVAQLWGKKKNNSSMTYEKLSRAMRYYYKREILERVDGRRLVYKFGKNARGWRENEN
# Outline: as §1
# SPI1 = SPI1 (Homo sapiens, UniProt P17947 1-270)
# Outline: as §1
# SPIB = SPIB (Homo sapiens, UniProt Q01892 1-262)
# Outline: as §1
# ELK3 = biological target: T6, ELK3 (Homo sapiens, UniProt P41970 1-407)
# T6 sequence: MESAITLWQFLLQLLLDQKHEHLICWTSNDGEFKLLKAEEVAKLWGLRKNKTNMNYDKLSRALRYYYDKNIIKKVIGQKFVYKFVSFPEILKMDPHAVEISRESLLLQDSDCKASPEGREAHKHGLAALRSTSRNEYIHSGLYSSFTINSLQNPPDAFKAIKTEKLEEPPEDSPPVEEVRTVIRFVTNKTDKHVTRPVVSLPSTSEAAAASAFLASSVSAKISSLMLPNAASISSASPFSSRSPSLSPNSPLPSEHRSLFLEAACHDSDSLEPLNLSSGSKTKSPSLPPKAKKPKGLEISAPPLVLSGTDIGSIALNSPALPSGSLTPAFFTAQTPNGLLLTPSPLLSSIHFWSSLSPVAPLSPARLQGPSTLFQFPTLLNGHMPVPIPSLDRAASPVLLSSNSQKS
# Outline: as §1
# Sequence of SPIB (Q01892 whole entry): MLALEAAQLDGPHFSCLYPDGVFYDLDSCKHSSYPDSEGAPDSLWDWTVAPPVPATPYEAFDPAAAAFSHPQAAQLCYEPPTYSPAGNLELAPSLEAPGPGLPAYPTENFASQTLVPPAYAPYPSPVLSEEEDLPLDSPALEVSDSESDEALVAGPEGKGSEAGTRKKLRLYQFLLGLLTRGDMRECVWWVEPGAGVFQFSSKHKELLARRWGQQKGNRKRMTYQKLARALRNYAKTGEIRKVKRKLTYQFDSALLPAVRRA
# Sequence of ELF1 (P32519 whole entry): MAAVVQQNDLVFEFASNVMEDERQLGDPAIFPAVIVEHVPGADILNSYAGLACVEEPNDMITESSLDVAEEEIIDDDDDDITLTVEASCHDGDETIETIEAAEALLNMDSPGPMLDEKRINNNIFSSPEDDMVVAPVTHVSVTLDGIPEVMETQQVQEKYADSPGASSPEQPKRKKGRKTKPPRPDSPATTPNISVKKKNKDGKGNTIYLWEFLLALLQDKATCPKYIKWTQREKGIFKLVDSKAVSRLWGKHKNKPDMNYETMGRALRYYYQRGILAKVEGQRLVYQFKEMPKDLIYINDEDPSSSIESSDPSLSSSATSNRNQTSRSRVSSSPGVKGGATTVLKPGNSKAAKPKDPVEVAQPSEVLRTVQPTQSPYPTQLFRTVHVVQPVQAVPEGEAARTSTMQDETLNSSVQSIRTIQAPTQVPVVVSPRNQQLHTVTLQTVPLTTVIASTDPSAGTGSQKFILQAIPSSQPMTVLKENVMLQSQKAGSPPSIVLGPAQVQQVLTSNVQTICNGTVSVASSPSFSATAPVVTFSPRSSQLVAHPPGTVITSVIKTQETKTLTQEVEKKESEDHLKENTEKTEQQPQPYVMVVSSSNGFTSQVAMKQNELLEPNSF
sequence,measurement,setting,value
ATTTCG,binding signal,FLI1,"1.24 fold enrichment (6-mer frequency, TF over GST control)"
same,binding signal,ELK1,"1.25 fold enrichment (6-mer frequency, TF over GST control)"
same,binding signal,GABPA,"1.29 fold enrichment (6-mer frequency, TF over GST control)"
same,binding signal,ERG,"1.25 fold enrichment (6-mer frequency, TF over GST control)"
same,binding signal,ELF1,"1.3 fold enrichment (6-mer frequency, TF over GST control)"
same,binding signal,EHF,"1.35 fold enrichment (6-mer frequency, TF over GST control)"
same,binding signal,SPI1,"1.29 fold enrichment (6-mer frequency, TF over GST control)"
same,binding signal,SPIB,"1.37 fold enrichment (6-mer frequency, TF over GST control)"
same,binding signal,ELK3,"1.21 fold enrichment (6-mer frequency, TF over GST control)"
